Rows were chosen to be rich in hits. Some 0.69% of all compounds tested hit in one or more screens of this group.
PINK1 expr mod = A Quantitative High throughput Screen to Identify Chemical Modulators of PINK1 Expression | PINK1 immunofluorescence, high-content cytometry, 24 h | actives 0.2% (n = 410,000) | AID 624263, 2012 | Potency, µM (highest dose often 76.6 µM), inactives show top-dose activation (PINK1 increase), most hits filed as activators; active means well fitted activation curve with a large enough effect; inconclusive means small, poorly fitted or top-dose-only effect; cell line not stated here; further: % of control where 0% means no effect; nearly all actives have a fitted effect of over 65% in size
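A stable cell line was treated with compounds at 5 concentrations for 24 hours, with CCCP as control. PINK1 levels and mitochondrial localization were measured by immunofluorescence with mitochondrial, cell and nuclear markers after fixation, read by laser-scanning cytometry.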
Vif-APOBEC3F blk = qHTS for Inhibitors of Vif-A3F Interactions: qHTS; Potency, µM (highest dose often 46.1 µM), inactives show at the highest dose activity, negative = active; actives 0.2% (n = 390,000); AID 602313, 2012; HeLa A3F-eYFP + Vif (tagged APOBEC3F with the HIV-1 protein that degrades it), YFP fluorescence increase; further: % of control where 0% means no effect; nearly all actives have a fitted effect of over 65% in size
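HeLa cells stably expressing Vif plus C-terminally eYFP-tagged A3F were seeded, incubated overnight at 37 deg C, dosed with compound, incubated overnight again at 37 deg C. Yellow fluorescence (Ex 488/Em 500-530) reported blocked Vif-mediated A3F-eYFP degradation.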
GRP78 ERSR act = qHTS for Inducers of the Endoplasmic Reticulum Stress Response (ERSR) in Human Glioma: qHTS | U87-MG GRP78 promoter luciferase reporter, 16 h | Potency, µM, inactives show at the top dose activation, actives largely listed as activators | actives 0.02% (n = 420,000) | AID 602332, 2012; further: series mostly up to about 76 µM; % of control where 0% means no effect; nearly all actives have a fitted effect of over 35% in size
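Stably transfected U87-MG human glioma cells carrying a GRP78-based luminescent sensor were seeded at 1000 cells/well, pin-dosed with compounds and incubated 16 h. Luciferase reagent was then added, and end-point luminescence was read after 10 min at room temperature.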
Vif-A3G inh = qHTS for Inhibitors of Vif-A3G Interactions: qHTS. HeLa A3G-eYFP + Vif (tagged APOBEC3G with the HIV-1 protein that degrades it), YFP fluorescence, overnight. Potency, µM (titrated, usually from 46.1 µM), without a hit: at the top dose activity, negative = active, actives largely listed as inhibitors. actives 0.076% (n = 410,000); further: on the % scale 0 is the no-effect control and ±100 the full control effect; nearly all actives have a fitted effect of over 60% in size
Target sequence (Q9HC16 whole entry, looked up): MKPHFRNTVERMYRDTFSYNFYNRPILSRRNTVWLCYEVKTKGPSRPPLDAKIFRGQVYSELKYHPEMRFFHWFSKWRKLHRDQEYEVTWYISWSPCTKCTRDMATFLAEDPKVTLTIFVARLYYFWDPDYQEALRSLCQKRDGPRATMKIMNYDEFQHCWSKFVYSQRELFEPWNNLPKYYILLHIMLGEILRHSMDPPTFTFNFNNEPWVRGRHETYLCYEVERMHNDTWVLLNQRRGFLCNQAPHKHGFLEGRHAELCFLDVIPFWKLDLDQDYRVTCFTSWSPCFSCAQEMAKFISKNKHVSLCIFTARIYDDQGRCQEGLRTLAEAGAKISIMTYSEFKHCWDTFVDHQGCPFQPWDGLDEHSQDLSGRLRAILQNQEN
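HeLa cells stably expressing Vif and C-terminally eYFP-tagged A3G, seeded overnight at 37 deg C, then exposed to compound by pintool overnight at 37 deg C. Rise in yellow fluorescence (Ex 488/Em 500-530, Acumen) marks blocked Vif-driven A3G degradation.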
Abeta yeast res = qHTS for compounds that reverse cellular toxicity of Amyloid beta (A-beta) peptide in yeast: Primary Screen | yeast expressing A-beta42, growth rescue, OD600, 48 h; response scale: 0% DMSO, 100% iron-clioquinol control | Potency, µM (series often up to 46.1 µM), actives largely listed as activators | actives 0.063% (n = 410,000) | AID 1347071, 2019; further: nearly all actives have a fitted effect of over 55% in size
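Growth rescue measured by 600 nm absorbance after 48 h yeast culture at 30 C with compound. Values normalized between DMSO and an equimolar ferric chloride plus clioquinol control.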
FUS suppressor = qHTS for Suppressors of FUS Proteinopathy: Primary screen using FUS-linked yeast assay. actives 0.24% (n = 390,000). S. cerevisiae FUS-expressing, growth rescue, OD600, 24 h. Potency, µM (series often up to 76.6 µM), most hits filed as activators. AID 1347120, 2019;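 further: plate controls were DMSO vehicle for no effect and reference control for full effect; nearly all actives have a fitted effect of over 55% in size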
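Toxicity suppression screen in FUS-yeast. Cells induced with 2% galactose, starting OD 0.005, treated 24hr at 30C with compounds at multiple final concentrations; growth by OD600.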
* = called active by the depositor; i = inactive; ? = inconclusive; nt = no result given; [ ] = remark or other dose. Unless noted, the call rests on the fitted dose curve; in most records, active means well fitted curve in the direction sought with a large enough effect; inconclusive means small, poorly fitted or top-dose-only effect, or another doubt; inactive means no such curve, though single readings can be large; an effect the other way counts as inactive or inconclusive. Potency means the concentration at half of the fitted maximal effect.

SMILES | PINK1 expr mod | Vif-APOBEC3F blk | GRP78 ERSR act | Vif-A3G inh | Abeta yeast res | FUS suppressor
S=C(NCc1ccco1)Nc1ccccn1 | -1.7% | ? | 1.6% | 6.2% | ? | i
C[N+](C)(CCCCCC[N+](C)(C)C1c2ccccc2-c2ccccc21)C1c2ccccc2-c2ccccc21 | nt | nt | -3.7% | nt | nt | nt
O=C(CSc1n[nH]c(-c2ccccn2)n1)Nc1ccc(F)cc1 | -1.3% | ? | -0.4% | 5.4% | i | ?
O=C(Nc1ccc2c(c1)OCCO2)C(C1CC1)n1c(=O)c(-c2ccco2)nc2ccccc21 (stereo not given) | nt | nt | nt | nt | i | i
C=CCc1ccccc1OCc1nc2ccc(C)cc2[nH]1 | 39.8µM* | nt | nt | nt | i | i
Cc1ccc2nc(/C(C#N)=C/c3ccc(-c4cccc(Cl)c4)o3)[nH]c2c1 | ? | 3.16µM* | 3.0% | 7.94µM* | i | i
CCOc1cc(/C=C2/SC(=S)N(CC3CCCO3)C2=O)ccc1O (stereo not given) | -1.7% | 22.4µM* | 0.0% | -15.1% | i | i
O=C1CCCCN1CCC(=O)N1CCOc2ccc(C(O)C3CCCCC3)cc2C1 (stereo not given) | 0.8% | nt | -0.7% | nt | nt | nt
COc1ccccc1NS(=O)(=O)c1ccc2ccccc2c1 | 4.5% | -3.8% | -6.1% | 0.8% | i | i
COc1ccc(CN2CCN(C(C)=O)CC2)cc1OC1CCN(C(=O)c2ccc3ccccc3n2)CC1 | 0.0% | nt | 2.1% | nt | nt | nt
Cn1ncc(Br)c1C(=O)NC(=S)N1CCN(c2ccccn2)CC1 | 2.9% | ? | -2.1% | -1.6% | i | i
CC(NC(=O)C1CCOCC1)c1nnc2n1CCN(Cc1ccc3cccnc3c1)CC2 (stereo not given) | 2.0% | nt | -3.3% | nt | nt | nt
CN1CC=C2C(C#N)=C(N)C(C#N)(C#N)C(CCc3ccccc3)C2C1 (stereo not given) | ? | -12.6% | -2.7% | -14.0% | i | i
COc1cc([C@@H]2[C@H]3CN(C)CC=C3C(C#N)=C(N)C2(C#N)C#N)cc2c1OCO2 | 17.8µM* | -26.1% | -4.2% | -13.7% | i | i
S=C(Nc1cccc2ccccc12)NC1CCCCC1 | 5.7% | ? | 7.1% | 0.2% | 12.6µM* | i
CC1Cc2ccccc2N1C(=O)CSc1ccccc1 (stereo not given) | -4.4%[38.3 µM] | -3.3% | 4.7% | 1.6% | i | i
Cc1cccc(NC(=O)CN2C(=O)S/C(=C\c3ccc(O)c([N+](=O)[O-])c3)C2=O)c1 | 2.5% | 10.8% | 3.2% | 2.3% | i | i
O=S1(=O)Nc2c(ccc3cccnc23)-c2ccccc21 | -8.3%[38.3 µM] | -0.9% | ? | 7.08µM* | i | i
Cc1ccc(C)c(OCc2nc3ccccc3[nH]2)c1 | 6.3% | -23.8% | 3.7% | 1.2% | i | i
CCc1ccccc1NC(=O)c1ccc(F)c(S(=O)(=O)N2CCN(c3ccccc3OC)CC2)c1 | 2.8% | 6.1% | -2.5% | 11.3% | 8.91µM* | ?
COc1ccc([C@@H]2[C@@H]3C(=O)N(C(C)(C)C)C(=O)[C@@H]3[C@]3(Cc4ccccc4)C(=O)N(c4cccc(C)c4)C(=O)N23)cc1 | 2.0% | -3.6% | -0.8% | -2.5% | i | 28.2µM*
CN1C(=O)/C(=C/c2coc3ccc(O)cc3c2=O)SC1=S | ? | -10.3% | -2.2% | 1.0% | i | i
C#CCOc1ccc(/C=C2\SC(=S)N(Cc3cccnc3)C2=O)cc1 | 11.2% | -24.5% | 0.8% | -9.0% | i | nt
O=C(Cc1ccccc1)Nc1nc2ccccc2s1 | -0.5% | 7.6% | 0.1% | -8.1% | 7.08µM* | i
CC(=O)c1ccc(C(=O)Nc2nnc(-c3ccc(Cl)cc3)o2)cc1 | 0.6% | -1.4% | -1.5% | -1.1% | 6.31µM* | i
SMILES | PINK1 expr mod | Vif-APOBEC3F blk | GRP78 ERSR act | Vif-A3G inh | Abeta yeast res | FUS suppressor
Cc1cnc(-n2ncc(C(=O)N(C)CC3CCCN(C)C3)c2C2CC2)nc1-c1cccs1 (stereo not given) | 0.1% | nt | 0.2% | nt | nt | nt
CC1CC(C)(C)Nc2ccc(OC(=O)c3ccco3)cc21 (stereo not given) | -1.5% | 31.6µM* | -15.0% | 22.4µM* | i | i
O=C1/C(=C\c2ccc(O)c(O)c2)SC(=S)N1Cc1ccccc1 | 7.3% | ? | -5.3% | 22.4µM* | i | i
Cc1ccc2c(c1)CN(CCNC(=O)c1ccc3nc(C)[nH]c3c1)CC(C)O2 (stereo not given) | 0.3% | nt | -4.1% | nt | nt | nt
CCCCOc1ccc(C2C(=O)N(C3CCCCC3)CC(=O)N2CC2CCCO2)cc1 (stereo not given) | 3.7%[38.3 µM] | -3.4% | -2.5% | 0.8% | i | 8.91µM*
CC1CCCCC1NC(=S)NC(=O)c1cccs1 (stereo not given) | 7.8% | ? | 3.7% | -10.8% | 10µM* | i
CCOC(=O)Cc1csc(NC(=O)c2sc3nc4c(C)cc(C)cc4cc3c2N)n1 | 14.5%[38.3 µM] | 25.1µM* | 1.8% | ? | i | i
CC1=CCC2C(=O)N(c3cccc(C(=O)Nc4ccc(Cl)cc4)c3)C(=O)C2C1 (stereo not given) | 5.3% | 1.7% | -0.8% | 2.0% | 14.1µM* | i
CCCC1C2CN(C(C)C)CC=C2C(C#N)=C(N)C1(C#N)C#N (stereo not given) | 10µM* | -6.7% | -6.3% | 1.0% | i | i
Cc1ccc2c(c1)C(c1ccc(F)cc1)N(C(=O)c1ccc(S(=O)(=O)N3CCCCC3)cc1)CC(=O)N2 (stereo not given) | -1.4% | 0.3% | -3.9% | -1.5% | i | 31.6µM*
CC(OC(=O)c1cccs1)C(=O)NC1CCCCC1C (stereo not given) | 0.6% | -6.6% | -5.1% | 1.3% | i | i
Cc1ncoc1C(=O)Nc1ccc(Oc2ccccc2)cc1 | -5.2%[38.3 µM] | -10.5% | 5.8% | -0.4% | i | i
CCCOc1ccc(C(=O)NC(=S)N2CCN(c3cc4c(cc3F)c(=O)c(C(=O)O)cn4CC)CC2)cc1 | 35.5µM* | 9.5% | 0.4% | 0.7% | i | i
CC1Cc2nc(SCC(=O)N3CCN(c4ccccc4)CC3)n(CCc3ccccc3)c(=O)c2S1 (stereo not given) | 0.2% | 1.7% | 0.1% | -5.3% | i | 14.1µM*

High-throughput results: PubChem BioAssay, National Center for Advancing Translational Sciences (NCATS)
